This is an account of results in PubChem BioAssay (EPA / NIEHS).

Several values for one entry are separate records, joined by “and”; a condition that tells them apart may be missing. Equal values may be shown once. Some structures have more than one record in an assay (separate samples or runs), and their calls can disagree. Activity calls are given as the source filed them. How the source made its calls: active means hit-call score of the fitted dose curve at least 0.9, where 1 is the maximum; inactive means score below 0.9.

The nature of test [1]: ATG_CRE_CIS: Attagene CIS-FACTORIAL HepG2 Assay for human cAMP Responsive Element (CRE) binding protein 3 (AID 2282926). The settings on record: HepG2 CRE cis-reporter, Attagene multiplexed mRNA; actives raise or lower the signal. A digest of the protocol: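 Endogenous transcription factor activity read via CRE-regulated reporter transcripts in transfected HepG2 cells. After 24 h exposure, RNA was reverse-transcribed, amplified, fluorescently labelled and sized by capillary electrophoresis; gain or loss fitted against DMSO.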

Test [2] has as its target CCAAT/enhancer-binding protein beta (Homo sapiens) (UniProt P17676). The test is described as follows: ATG_C_EBP_CIS: Attagene CIS-FACTORIAL HepG2 Assay for human CCAAT/Enhancer Binding Protein (C/EBP) beta (AID 2282927). To be noted: HepG2 Attagene cis-factorial transcription factor reporter; actives raise or lower the signal. A digest of the protocol:
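HepG2 transiently transfected with multiplexed reporter units under cis-regulatory promoters reporting endogenous C/EBPb activity. After 24 h exposure, reporter mRNA assayed by RT-PCR, fluorescent labelling, HpaI digestion and capillary electrophoresis; bidirectional fitting versus DMSO.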

Test [3] is described as follows: ATG_CMV_CIS: Attagene CIS-FACTORIAL HepG2 Assay for human CMV (Internal Marker) (AID 2282928).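 Further: endpoint acts as a background internal control marker rather than a target.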 To be noted: HepG2 CMV promoter reporter, transcription factor profiling; actives raise or lower the signal. A digest of the protocol:
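Fluorescence intensity of RT-PCR-derived reporter fragments, resolved by capillary electrophoresis, gives the signal. HepG2 liver cells bearing transfected cis-element reporters were treated 24 h; activity in either direction was fit relative to DMSO-treated controls.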

Sequence of CCAAT/enhancer-binding protein beta (Homo sapiens) (P17676 whole entry, looked up): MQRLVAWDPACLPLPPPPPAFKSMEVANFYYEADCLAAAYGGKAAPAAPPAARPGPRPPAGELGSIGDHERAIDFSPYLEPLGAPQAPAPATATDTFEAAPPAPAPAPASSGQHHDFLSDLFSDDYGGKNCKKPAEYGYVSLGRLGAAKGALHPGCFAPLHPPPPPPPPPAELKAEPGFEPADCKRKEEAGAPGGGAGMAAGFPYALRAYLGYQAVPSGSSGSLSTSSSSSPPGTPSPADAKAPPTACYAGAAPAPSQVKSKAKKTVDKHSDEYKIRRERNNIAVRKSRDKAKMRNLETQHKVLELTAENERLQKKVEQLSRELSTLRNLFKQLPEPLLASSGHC

As for `CCO[Si](C)(C)OCC`, the compound was called inactive in test [1], in test [2] and in test [3].

Consider `CCOC(OCC)C(=O)c1ccccc1`, for which the result in test [1], in test [2] and in test [3] was inactive.

As a reminder, the AC50 is the concentration giving half of the maximal activity seen. For the compound `C/C=C/C(=O)C1=C(C)CCCC1(C)C`, the AC50 in test [1] is 34.4 µM (active); in test [3], 174 µM (active). Further, the outcome in test [2] was inactive.

Consider `FC(F)(F)C1(F)C(F)(F)C(F)(F)C(F)(F)C1(F)F`, for which the call in test [1], in test [2] and in test [3] was inactive.

Turning to `CC1=NN(c2ccccc2)C(=O)C1`, the compound was classed as inactive in test [1], in test [2] and in test [3].

`CCCCCCCCCCCC(=O)NCCCN(C)C`: the AC50 in test [1] is 20.3 µM (active). The outcome in test [2] and in test [3] was inactive.

Take `FC(F)(F)C(F)(F)C(F)(F)Br`: the compound was called inactive in test [1], in test [2] and in test [3].

As for `CCCCCCCCCCCC`, the call in test [1], in test [2] and in test [3] was inactive.

Turning to `CC1COCc2cc3c(cc21)C(C)(C)C(C)C3(C)C` (centres undefined), the call in test [1], in test [2] and in test [3] was inactive.

For the compound `Brc1cc(Br)c(Oc2c(Br)cc(Br)c(Br)c2Br)cc1Br`, the call in test [1], in test [2] and in test [3] was inactive.

As to `O=C(F)C(F)(F)C(F)(F)C(F)(F)C(=O)F`, the compound was called inactive in test [1], in test [2] and in test [3].

For `CC(C)(C)c1ccc(CCC=O)cc1`, the compound was classed as inactive in test [1], in test [2] and in test [3].

In the case of `O=C1Cc2ccccc2N1c1c(Cl)cccc1Cl`, the compound was called inactive in test [1], in test [2] and in test [3].

Turning to `COCN(COC)c1nc(N(COC)COC)nc(N(COC)COC)n1`, the outcome in test [1], in test [2] and in test [3] was inactive.

On to `Oc1cc2ccccc2cc1O`, for which the outcome in test [1], in test [2] and in test [3] was inactive.

On to `CCCCCC(C)OC(=O)COc1ccc(Cl)c2cccnc12` (centres undefined), for which the outcome in test [1], in test [2] and in test [3] was inactive.

For `CCC(C)c1ccccc1O` (centres undefined), the call in test [1], in test [2] and in test [3] was inactive.

For `C=Cc1ccc(O)c(OC)c1`, the compound was called inactive in test [1], in test [2] and in test [3].

Consider `O=CC(F)(F)C(F)(F)C(F)(F)C(F)F`, for which the compound was classed as inactive in test [1], in test [2] and in test [3].

On to `CCCCCCCCC1CCC(=O)O1` (centres undefined), for which the outcome in test [1], in test [2] and in test [3] was inactive.

Turning to `CCCCCCc1ccc(N)cc1`, the compound was called inactive in test [1], in test [2] and in test [3].

Consider `O=S(=O)(O)c1ccccc1`, for which the compound was called inactive in test [1], in test [2] and in test [3].

For `O=C(c1cc(O)c(O)c(O)c1)c1ccc(O)c(O)c1O`, the compound was classed as inactive in test [1], in test [2] and in test [3].

`CC(O)COc1ccccc1` (centres undefined): the compound was called inactive in test [1], in test [2] and in test [3].

`COCC1CCC(CO)CC1` (centres undefined): the compound was called inactive in test [1], in test [2] and in test [3].

In the case of `CCC(C)c1nccnc1OC` (centres undefined), the outcome in test [1], in test [2] and in test [3] was inactive.

For the compound `C=CC(=O)OCCN(CC)CC`, the AC50 in test [1] is 26.9 µM (active); in test [2], 44.2 µM (active); in test [3] it was 63.2 µM (active).

In the case of `FCOC(C(F)(F)F)C(F)(F)F`, the result in test [1], in test [2] and in test [3] was inactive.

Turning to `COC(O)c1ccccc1` (centres undefined), the compound was called inactive in test [1], in test [2] and in test [3].

For the compound `O=S(=O)(O)c1ccc2cc(O)ccc2c1`, the compound was classed as inactive in test [1], in test [2] and in test [3].

Take `CC1CCC(C(=O)O)CC1` (centres undefined): the compound was classed as inactive in test [1], in test [2] and in test [3].

As to `O=C(CC(=O)C(F)(F)C(F)(F)C(F)(F)F)c1cccs1`, the AC50 is 44.6 µM (active) and 67.1 µM (active) in test [1]; 50 µM (active) in test [3].

`CN(CCO)S(=O)(=O)C(F)(F)C(F)(F)C(F)(F)C(F)(F)C(F)(F)C(F)(F)C(F)(F)C(F)(F)F`: the compound was classed as inactive in test [1], in test [2] and in test [3].

As for `CCc1cccc(CC)c1NC(=O)C(=O)O`, the compound was classed as inactive in test [1], in test [2] and in test [3].

With `O=C1c2ccc(O)c(O)c2C(=O)c2c(O)ccc(O)c21`, the call in test [1] was inactive. Also, in test [3], the AC50 is 4.28 µM (active).

On to `O=C1c2ccccc2C(=O)c2c(O)c(O)cc(O)c21`, for which the compound was classed as inactive in test [1] and in test [2]. Moreover, the AC50 in test [3] is 27.3 µM (active).

As for `c1ccc(CNc2ncnc3c2ncn3C2CCCCO2)cc1` (centres undefined), the result in test [1] and in test [3] was inactive.

In the case of `Nc1ccc(O)c(C(=O)O)c1`, the compound was classed as inactive in test [1], in test [2] and in test [3].

For `CCCCN(C)C`, the compound was called inactive in test [1] and in test [3].

On to `FC(OC(F)(F)C(F)(F)C(F)(F)F)C(F)(F)F` (centres undefined), for which the compound was classed as inactive in test [1] and in test [3].

As for `CC1=CC(=O)c2ccccc2C1=O`, the result in test [1] and in test [3] was inactive.

As to `CCCCc1ccc2ccccc2c1S(=O)(=O)O`, the outcome in test [1], in test [2] and in test [3] was inactive.

As to `COc1ccc(C#N)cc1`, the outcome in test [1], in test [2] and in test [3] was inactive.

As to `c1cnc2c(c1)ccc1cccnc12`, the outcome in test [1], in test [2] and in test [3] was inactive. The AC50 in test [3] is 2.89 µM (active).

Regarding `C[C@]12CC[C@@H]3c4ccc(O)cc4CC[C@H]3[C@@H]1CC[C@@H]2OC(=O)CCC1CCCC1`, the call in test [1] was inactive. For the same compound, the half-maximal activity concentration (AC50) in test [3] was 25.3 µM (active).

Take `c1cc2cccc3c4cccc5cccc(c(c1)c23)c54`: the result in test [1] and in test [3] was inactive.

Turning to `Cc1ccc2ccc3ccc(C)cc3c2c1`, the compound was called inactive in test [1], in test [2] and in test [3].

Regarding `Oc1c(Cl)ccc(Cl)c1Cl`, the result in test [1], in test [2] and in test [3] was inactive.

As to `Oc1cccc2c(O)cccc12`, the outcome in test [1] was inactive. For the same compound, in test [3], the AC50 is 64.5 µM (active).
